Compounds with a hit are over-represented: about 5.2% of the library has one in this group of screens.
FBPA coupling cs – inhibits coupling enzyme system, counter-screen for aldolase hits; coupling enzyme system counterscreen, AmpLite Red fluorescence; activity change, negative = inhibition, % at 58.2 µM, hits read low; 290,000 compounds, 0.67% hits; AID 2472; in the data active = activity change below about -30%
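Coupling enzymes only (glyceraldehyde-3-phosphate) + compound, at 57.5 uM final, 10 min RT; add substrate/coupling/AmpLite Red mix, 20 min RT; fluorescence ex 525/em 598 nm. Actives flag coupling-system interference.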
Tau ThT inhib – tau fibrillization inhibition (ThT binding); P10636; recombinant tau K18 P301L, heparin-induced fibrillization, ThT fluorescence; Potency, µM (highest dose often 57.4 µM), for the others: at the highest dose activity, negative = inhibition, most hits filed as inhibitors; 270,000 compounds, 2.1% hits; AID 1460; note: potency is the fitted concentration of half-maximal effect; nearly all actives have a fitted effect of over 55% in size
Target sequence (P10636 561-689 P618L limits assumed): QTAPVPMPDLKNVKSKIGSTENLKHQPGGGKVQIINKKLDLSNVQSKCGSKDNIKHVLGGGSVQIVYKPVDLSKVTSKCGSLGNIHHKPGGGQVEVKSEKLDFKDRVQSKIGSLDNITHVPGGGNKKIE
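Fibril formation assay: tau K18 P301L at 15 uM with trace Alexa 594 label, heparin inducer 20 uM, pH 7 sodium acetate buffer, 37 C for 6 hr; endpoint ThT signal.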
Sfp inh – inhibitors of Bacillus subtilis Sfp phosphopantetheinyl transferase; Q9F4F7; Biochemical Sfp PPTase activity, qHTS; Potency, µM, without a hit: largest response in the series, negative = inhibition, hits mostly inhibitors; 310,000 compounds, 3.5% hits; AID 1490;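 note: the enzyme is Sfp with the accession as filed and its product quenches rhodamine fluorescence; potency is the fitted concentration of half-maximal effect; 0% = enzyme reaction without inhibitor and -100% = no enzyme wells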
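Sfp 15 nM + cpd, 15 min RT; start w/ rhodamine-CoA 5 uM, BHQ-2-YbbR 12.5 uM (final); 50 mM Hepes pH 7.6, 10 mM MgCl2, 0.01% NP-40, 0.01% BSA; read 525/598 nm at 0 and 30 min.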
Tau fluor counter – counter-screen for tau fibril formation inhibitors; tau K18 P301L (four-repeat tau fragment) Alexa594 fluorescence, heparin fibrillization; Potency, µM (highest dose often 57.7 µM), for inactives: at the highest dose activity change, negative = decrease; 280,000 compounds, 0.93% hits; note: potency is the fitted concentration of half-maximal effect; nearly all actives have a fitted effect of over 55% in size
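Human K18 P301L tau (15 uM unlabeled plus 0.24 uM Alexa 594-labeled, final) in 100 mM sodium acetate pH 7 was mixed with compound and 20 uM heparin and incubated 6 hr at 37 C.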
Tau FP inhib – inhibitors of human tau fibril formation | K18 P301L tau heparin fibrillization, Alexa594 FP, 6 h | Potency, µM (doses to about 57.7 µM), for inactives: at the highest dose activity, negative = inhibition, actives largely listed as inhibitors | 280,000 compounds, 0.39% hits | P10636 | AID 1468; note: potency is the fitted concentration of half-maximal effect; nearly all actives have a fitted effect of over 55% in size
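Human K18 P301L fragment (15 uM unlabeled plus 0.24 uM Alexa 594-labeled) in 100 mM sodium acetate pH 7 with compound, aggregation induced by 20 uM heparin for 6 hr at 37 C. ThT (30 uM) added for 1 hr, then Alexa 594 FP read.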
* = called active by the depositor; u = inconclusive; x = no result shown; ! = a repeat was not active. Unless noted, calls come from the whole dose curve; as a rule, active = well fitted curve in the direction sought with a large enough effect; inconclusive = small, poorly fitted or top-dose-only effect, or another doubt; inactive = no such curve, though single readings can be large; an effect the other way counts as inactive or inconclusive. Unless noted, % is set by controls: 0 for no effect and ±100 for the full control effect.

SMILES	FBPA coupling cs	Tau ThT inhib	Sfp inh	Tau fluor counter	Tau FP inhib
CCON=O	x	x	-1.6%	x	x
CC[C@@H](CO)NC(=O)[C@@H]1C=C2c3cccc4c3c(cn4C)C[C@H]2N(C)C1	-56.4*!	25.1µM*!	-8.5%	u	u
O=C(O)CCn1cc(C=C2C(=O)NC(=O)NC2=O)c(-c2cc3ccccc3oc2=O)n1	1.9	u	39.8µM*	-10.3%	-7.7%
O=C(c1ccc2c(c1)N(Cc1ccccc1)CCS2)N1CCC2(CC1)OCCO2	x	x	-2.3%	x	x
CCCCc1ccc(C(=O)O)nc1	-67.4*!	u	28.2µM*	-17.0%	-5.5%
O=C1NC(=O)C(=Cc2ccc(OCCOc3ccc([N+](=O)[O-])cc3)cc2)C(=O)N1	3.8	u	50.1µM*	-17.3%	-16.3%
NC(N)=NCCC[C@@H](N)C(=O)O	0.3	6.0%	u	-2.0%	-2.8%
O=C1NC(=O)N(Cc2ccc(F)cc2)C(=O)/C1=C/c1cccs1	5.1	u	44.7µM*	-19.7%	u
COc1ccc(N2C(=O)NC(=O)/C(=C/c3cccc(OC(=O)c4cccs4)c3)C2=O)cc1Cl	7.6	u	u	-19.9%	u
COC(=O)C1C=C2c3cccc4[nH]cc(c34)CC2N(C)C1 (stereo not given)	-34.1*	17.8µM*	u	u	u
Cc1ccc(N2C(=O)NC(=O)/C(=C/c3ccc(OC(=O)c4cccs4)cc3)C2=O)cc1	4.7	u	44.7µM*	-12.6%	-8.6%
O=c1c2ccccc2[se]n1-c1ccccc1	-1.7	u	0.794µM*	u	u
Cc1ccc(OCCn2cccc2/C=C2/C(=O)NC(=O)N(Cc3ccco3)C2=O)cc1	1.1	x	u	-22.3%	3.5%
Cc1ccc(OCCOc2cccc(C=C3C(=O)NC(=O)NC3=O)c2)c(C)c1	3.6	x	50.1µM*	x	x
CCCCC/C=C\C=C\[C@H](CCCCCCCC(=O)O)OO	2.0	-5.1%	19.6%	-6.2%	-2.2%
CN1CC[C@@]2(C)c3cc(O)ccc3N(C)[C@@H]12	-77.9*	14.1µM*	-5.1%	u	20µM*
CC[C@@H](CO)NC(=O)[C@@H]1C=C2c3cccc4[nH]cc(c34)C[C@H]2N(C)C1	x	u	44.7µM*	3.2%	-7.5%
O=C1NC(=O)N(Cc2ccccc2Cl)C(=O)/C1=C/c1cccs1	1.7	u	31.6µM*	0.4%	-5.7%
O=C1C(Cc2cnc[nH]2)NC(=S)N1c1ccccc1 (stereo not given)	-1.8	x	50.1µM*	x	x
Cc1ccccc1CN1CCN(c2ccc(Cl)cc2)CC1	-0.3	-8.1%	50.1µM*	-2.5%	13.2%
O=C1CN=C(c2ccccc2)c2cc(Cl)ccc2N1Cc1ccc(Cl)cc1	x	-2.4%	x	-5.9%	-13.0%
CNC(=S)N(C)CCc1cc2c(c(OC)c1C=C1C(=O)NC(=O)NC1=O)OCO2	-3.6	u	u	-16.8%	-8.5%
O=C(O)Cn1cc(C=C2C(=O)NC(=O)NC2=O)c2ccccc21	-1.9	x	3.5%	x	x
Cc1cc(N2CCCC2)ccc1C=C(C#N)C#N	-2.4	-14.3%	11.5%	-7.2%	-18.9%
COc1cc2[nH]c(=O)n(Cc3ccc(C(=O)N4CCN(c5ccc(Cl)cc5)CC4)cc3)c(=O)c2cc1OC	x	-10.5%	x	u	u
SMILES	FBPA coupling cs	Tau ThT inhib	Sfp inh	Tau fluor counter	Tau FP inhib
C[C@]12CC[C@H](O)C[C@H]1CCC1C2CC[C@]2(C)[C@@H](c3ccc(=O)oc3)C[C@H]3O[C@]132 (stereo not given in full)	x	x	0.4%	x	x
CCOc1cc(C=C2C(=O)NC(=O)NC2=O)ccc1OCC(=O)N1CCOCC1	0.8	u	u	-17.5%	u
COc1ccc(Cc2nccc3cc(OC)c(OC)cc23)cc1OC	-31.9*!	u	-8.8%	-12.5%	-7.4%
O=C(O)Cn1cc(/C=C2\C(=O)NC(=O)N(c3ccc(Cl)cc3)C2=O)c2ccccc21	7.5	x	u	x	x
CC(=O)CC(c1ccccc1)c1c(O)c2cccc(O)c2oc1=O (stereo not given)	13.3	x	-7.9%	x	x
Cn1nc(OC(=O)Nc2ccc(Cl)cc2)cc1C(F)(F)F	-1.4	-8.7%	5.4%	-19.2%	u
O=C1Nc2cc(C(=O)N3CCC4(CC3)OCCO4)ccc2NC1CSCc1cccc(F)c1 (stereo not given)	x	x	50.1µM*	x	x
COc1ccc(-c2oc3cc(OC)ccc3c(=O)c2O)cc1	2.1	-11.8%	-3.1%	-19.7%	u
S=C(NCCc1ccccc1)NCCc1cnc[nH]1	1.7	x	u	x	x
C[C@]12C/C(=C/O)C(=O)C[C@@H]1CC[C@@H]1[C@@H]2CC[C@@]2(C)[C@H]1CC[C@]2(C)O	x	x	1.3%	x	x
COc1cc(/C=C2/C(=O)N(c3ccccc3)N=C2C)ccc1OS(=O)(=O)c1ccccc1	-42.0*	14.1µM*	-22.4%	u	-22.3%
C=CCN1CC[C@]23c4c5ccc(O)c4O[C@@H]2C(=O)CC[C@]3(O)[C@H]1C5	2.2	-4.6%	-17.5%	-1.5%	4.5%
O=C(Cc1cc(=O)[nH][nH]1)N/N=C/c1cccc2ccccc12	2.7	3.16µM*	-3.8%	u	u
O=C(Nc1ccc2nc(SCC(=O)N3CCCc4ccccc43)sc2c1)c1cccc(F)c1	x	1.3%	x	u	u
COc1cc(C=C2C(=O)NC(=O)NC2=O)ccc1OS(=O)(=O)c1ccccc1[N+](=O)[O-]	-2.8	x	50.1µM*	x	x
C[n+]1c2ccccc2nc2ccc(NCCO)cc21	-28.1	x	79.4µM*	x	x
Fc1ccc(-c2nc3c(-c4ccc(F)cc4)cnn3cc2CCN2CCOCC2)cc1	0.5	u	16.5%	-9.4%	3.2%
O=C1NC(=O)N(c2ccc(Cl)cc2)C(=O)/C1=C\c1ccc(Sc2nc3ccccc3[nH]2)o1	-2.9	14.1µM*	70.8µM*	-25.9%	u
CCC(CO)NC(=O)C1C=C2c3cccc4[nH]cc(c34)CC2N(C)C1 (stereo not given)	-21.1	-15.5%	-18.5%	-17.4%	-7.7%
C[C@@H]1C[C@@H]2[C@H]([C@H]3C=C(COC(=O)c4ccccc4)[C@@H](O)[C@]4(O)[C@@H](O)C(OC(=O)c5ccccc5)=C[C@@]14C3=O)C2(C)C	0.9	x	10.4%	x	x
COCCN1C(=O)/C(=C/c2c(OC)cc(OC)cc2OC)C(=O)N(c2ccccc2)C1=O	0.4	-17.9%	20.5%	-6.5%	-5.7%
O=C(O)CN1C(=O)CN=C(c2ccccn2)c2cc(Cl)ccc21	3.1	-7.8%	50.1µM*	-8.6%	-5.7%
CNc1cc(Cl)c2nonc2c1[N+](=O)[O-]	-11.6	11.2µM*	-26.1%	u	-8.7%
Cc1ccccc1CN1CCNCC1	1.0	0.1%	0.5%	-7.8%	-4.2%
CC(=O)OCC1=C[C@H]2[C@@H]3C(C)(C)[C@]3(OC(=O)Cc3ccccc3)C[C@@H](C)[C@]2(O)[C@@H]2C=C(C)C(=O)[C@@]2(O)C1	2.8	x	15.3%	x	x
C=CC[N+]1(C)CCC23c4c5ccc(O)c4O[C@H]2C(=O)CC[C@@]3(O)C1C5 (stereo not given in full)	x	0.4%	56.2µM*	1.5%	4.7%
C[C@@H](NC(=O)[C@@H](N)Cc1ccc(O)cc1)C(=O)NCC(=O)N(C)[C@@H](Cc1ccccc1)C(=O)NCCO	2.9	x	1.9%	x	x
